# The full list was thinned out, with hits kept by preference.
# PostGolgi ctrl = yeast control strain growth, post-Golgi counter-screen. efflux-deficient yeast background strain, growth absorbance A615, 16 h. inhibition, % at 10 µM. 5% of 98,000 active. AID 738
# S1P2 ag = S1P2 (human) receptor agonism. O95136. 0.46% of 97,000 active. S1P2-expressing cell line, agonist reporter read-out. activation, % at 4.5 µM. AID 729; in the data active means activation above about 16%;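 further: 0% = vehicle low control and 100% = maximal reference agonist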
# PostGolgi yeast = growth inhibition of a yeast mutant, post-Golgi transport screen; post-Golgi transport phenotypic cell assay; inhibition, % at 10 µM; 0.9% of 98,000 active; AID 739;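 further: yeast cells grown in 1536-well plates; yeast grown about 18 h at 30C before absorbance read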
# S1P2 antag = blocks the human S1P2 receptor; inhibition, % at 5 µM; cell-based S1P2 antagonist assay, inhibition at 5 uM; 0.21% of 97,000 active; O95136; in the data active means inhibition above about 45%;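 further: CRE beta-lactamase reporter cells expressing human S1P2 stimulated with S1P; 0% = agonist at EC80 alone and 100% = agonist plus reference antagonist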
# GALR2 ag = activates the human galanin receptor 2 | GALR2-expressing cells, agonist activation read-out | O43603 | 0.48% of 140,000 active | AID 803 | activation, % (test concentration not listed); in the data active means activation above about 5%, passing the limit was not always enough;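 further: 0% = vehicle buffer wells and 100% = reference agonist at full effect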
# Target sequence (O43603 whole entry, looked up): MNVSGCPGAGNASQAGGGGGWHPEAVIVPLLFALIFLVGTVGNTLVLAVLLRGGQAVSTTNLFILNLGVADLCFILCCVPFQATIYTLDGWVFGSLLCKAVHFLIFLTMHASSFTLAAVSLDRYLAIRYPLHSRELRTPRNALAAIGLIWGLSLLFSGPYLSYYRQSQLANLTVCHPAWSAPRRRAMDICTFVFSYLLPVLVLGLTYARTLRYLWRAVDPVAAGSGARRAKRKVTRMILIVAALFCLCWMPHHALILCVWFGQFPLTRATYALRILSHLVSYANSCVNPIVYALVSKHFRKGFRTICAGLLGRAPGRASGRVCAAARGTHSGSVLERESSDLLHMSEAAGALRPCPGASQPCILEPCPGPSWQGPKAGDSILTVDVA
# GALR2 blocker = blocks the human galanin receptor 2. AID 828. GALR2-expressing cells, antagonist mode. inhibition, % at 4 µM. 0.39% of 140,000 active; in the data active means inhibition above about 27%;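 further: cells stimulated with galanin 1-16 at roughly its EC80; 0% = agonist challenge control and 100% = basal control without agonist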
# Numbers without * were called inactive; x = no result given. Unless noted, no stated cut-off is given here; in the data, active means inhibition above about 30%; inactive means the rest.
SMILES,PostGolgi ctrl,S1P2 ag,PostGolgi yeast,S1P2 antag,GALR2 ag,GALR2 blocker
O=C1NC(=S)SC1=C1CCCCCC1,64.2*,-5.1,8.0,13.3,-1.5,6.1
CCS(=O)(=O)N1CCC(C(=O)NCCc2ccccc2)CC1,6.0,-1.4,2.8,7.7,-0.6,-0.9
CCn1c(CNC(=O)c2cccs2)nnc1SCC(=O)NCCc1ccccc1,30.9*,-5.4,3.0,-17.2,-0.7,5.5
Cc1ccc2cc(CCNC(=O)c3ccc(Br)o3)c(=O)[nH]c2c1,101.2*,-6.7,21.4,26.8,-1.2,-3.7
CCSc1nc2c(sc3nc(C)cc(C)c32)c(=O)[nH]1,42.0*,0.5,-6.8,-2.8,-1.6,11.3
COC(=O)c1sc2nc(C)c([N+](=O)[O-])c(C)c2c1N,x,x,x,x,-1.2,4.2
Cn1c(=O)c(C(=O)CCl)c(N)n(CC2CC2)c1=O,x,x,x,x,-1.9,3.8
COC(=O)c1sccc1NC(=O)c1ccc(OC)cc1,31.1*,-2.5,10.9,-14.4,0.6,1.7
Cc1ccc(C(=O)NCCNc2ccc(Cl)cc2[N+](=O)[O-])o1,31.3*,-7.1,2.1,-2.5,-1.7,-1.9
Cc1ccc(CSc2nc3c(c(N(C)C)n2)CCCC3)cc1,41.2*,-2.0,-15.1,-18.1,-1.2,5.8
Cc1ncsc1CCOC(=O)C12CC3CC(CC(C3)C1)C2,46.4*,-1.5,-2.6,-1.5,-2.0,0.2
Cc1nc2ccccc2c2oc(C(=O)NCC3COc4ccccc4O3)cc12 (configuration not stated),41.7*,x,4.7,x,-0.4,10.4
O=C(c1ccc(COc2ccc3c(c2)CCC3)o1)N1CCN(c2ccccc2)CC1,x,-7.7,x,-26.1,-1.1,-9.2
CC(=NC1CC1)c1c(-c2ccccc2)[nH]n(-c2nc3ccccc3s2)c1=O,36.1*,-2.7,-3.6,-21.4,-4.6,12.5
CN(C)S(=O)(=O)c1ccc(S(=O)(=O)NC2CCOC(C)(C)C2)cc1 (configuration not stated),x,-5.2,x,-9.0,0.0,-9.8
O=C(Nc1ccccc1)OCc1cc(-c2ccccc2Cl)on1,33.2*,-8.0,1.9,9.4,-2.8,-5.0
O=C(Nc1ccccc1Oc1ccccc1)c1ccc(Br)o1,50.7*,-1.1,2.7,-31.0,-1.1,-9.5
O=C(NCc1cccnc1)/C(=C/c1ccc(-c2cccc(Cl)c2)o1)S(=O)(=O)c1ccccc1,36.7*,-5.7,11.2,28.2,0.6,19.5
CC1=[N+]([O-])C(C)(C)C(c2ccc(Br)cc2)=[N+]1[O-],x,x,x,x,-1.6,4.7
C=C(C)c1cccc(C(C)(C)NC(=O)N(Cc2ccccc2)Cc2ccco2)c1,0.3,-2.9,-10.1,-4.7,-0.1,3.0
Cc1cc(C)nc(SCc2ccc(C(=O)NNC(=O)Nc3cccc(Cl)c3)cc2)n1,x,x,x,x,0.1,5.7
O=C(OCC(=O)c1c[nH]c2ccccc12)c1cc2ccccc2cc1O,x,x,x,x,-0.2,17.1
O=C(C1CCN(C2CC(=O)N(Cc3ccccc3)C2=O)CC1)N1CCCCCC1 (configuration not stated),3.4,-3.0,31.7*,-3.5,-2.5,3.8
OC1CCN(c2c3c(nc4cc(-c5cccc(F)c5)nn24)CCCC3)CC1,87.5*,x,-0.2,x,0.0,10.0
CCn1c(SCC(=O)N/N=C/c2ccc(O)c(OC)c2)nc2ccccc21,x,x,x,x,0.1,-0.7
SMILES,PostGolgi ctrl,S1P2 ag,PostGolgi yeast,S1P2 antag,GALR2 ag,GALR2 blocker
O=C(NCc1cccnc1)C(=O)NCC1OCCN1S(=O)(=O)c1ccc(F)cc1 (configuration not stated),x,x,x,x,-1.6,8.8
CCCc1ccc(OCc2ccc(C(=O)N3CCN(c4ccccn4)CC3)o2)c(OC)c1,71.5*,-4.8,7.4,-7.9,-1.8,-3.0
Cc1cccc(Cn2c(N(C)Cc3ccccc3)nc3c2c(=O)[nH]c(=O)n3C)c1,46.6*,7.5,-5.1,-9.6,1.1,-20.0
CC(C)Sc1nc(N)nc(-c2cccs2)c1C#N,80.5*,4.2,12.7,-10.2,0.9,-4.1
N=c1c2c(-c3ccccc3)c(-c3ccccc3)n(Cc3ccco3)c2ncn1CCCn1ccnc1,x,x,x,x,0.8,11.0
CCn1cc([N+](=O)[O-])c(C(=O)Nc2ccc3c(c2)OCCO3)n1,33.4*,-7.4,-10.4,-0.4,-2.8,3.4
CN(Cc1ccccc1)c1nc(N)c([N+](=O)[O-])c(Nc2cccc(F)c2)n1,26.6,22.3*,21.8,-59.9,-4.2,0.7
CCN(CC)CC(=O)N1N=C(c2cccs2)CC1c1ccco1 (configuration not stated),-2.7,-0.6,-1.7,4.5,-2.0,0.4
Cc1ccc(/C=C2/C(=O)N=C(N)N2C)s1,x,x,x,x,0.8,-9.0
Cc1ccc(N(Cc2ccc(C(=O)NN=C3CCN(C)CC3)cc2)S(C)(=O)=O)cc1C,x,x,x,x,-0.3,1.9
COc1cc(C(=O)ON=C2C=C(C)C(=O)C(C)=C2)cc(OC)c1OC,x,x,x,x,-0.8,-10.3
O=C(Nc1ccccc1)OCc1ccccn1,0.6,-5.5,-1.0,-5.2,-1.0,-10.6
O=C1[C@@H]2[C@@H]3C[C@@H]([C@H]4ON=C(c5ccc(OCc6ccccc6)cc5)[C@@H]34)[C@@H]2C(=O)N1c1ccc2c(c1)OCO2,x,x,x,x,-4.3,13.9
COc1ccc(NC(=O)c2cc(C)on2)cc1OC,5.9,-0.1,12.2,-10.2,-1.9,4.2
O=C(O)CCSCCC(=O)O,6.8,x,33.5*,x,-1.1,6.7
O=S(=O)(c1ccccc1)N(CC(O)Cn1c2ccccc2c2ccccc21)c1ccccc1 (configuration not stated),22.0,-12.4,18.7,-12.8,-1.6,2.8
CC(NC(=O)C(C(=O)c1cccc([N+](=O)[O-])c1)n1cc(Cl)ccc1=O)c1ccccc1 (configuration not stated),x,x,x,x,-0.3,9.1
O=C(NCc1ccccc1)c1ccc(OC2CSC2)cc1,32.1*,-2.4,-4.8,-18.5,0.6,-10.9
CCOc1cccc(SCc2noc(C(=O)NCC3CCCO3)c2C(=O)O)c1 (configuration not stated),-4.5,-7.2,16.6,5.2,-1.6,-0.9
CCc1ccccc1NC(=O)c1ccoc1C,36.6*,-3.0,13.6,-19.4,-1.6,-4.0
Cc1ccccc1-c1nc(S(=O)(=O)c2ccc(Br)cc2)c(NCc2cccnc2)o1,31.3*,-6.0,0.3,3.6,-1.4,-0.2
CCCCC(=O)N/N=C/c1ccc(N2CCOCC2)c([N+](=O)[O-])c1,x,x,x,x,0.0,-10.1
O=C(NCc1ccccc1)c1ccc(Oc2ccc(C(=O)NCc3ccccc3)cc2)cc1,11.8,-6.4,12.7,0.1,-3.0,-1.1
O=C(Nc1ccccc1Cl)c1cc(S(=O)(=O)N2CCOCC2)cs1,31.3*,-8.0,1.0,-5.4,-3.2,2.0
Cn1c(=O)c2c(nc(SCc3ccccc3)n2Cc2ccc(Cl)cc2)n(C)c1=O,x,-4.7,x,-8.1,-3.1,0.2
c1ccc2c(N3CCCCCC3)nc(-c3ccncc3)nc2c1,67.8*,-3.3,26.8,-27.7,2.3,-10.0
O=C(O)c1ccc(NC(=S)Nc2ccccc2)cc1,x,x,x,x,-0.5,3.4

# Screening data (PubChem)
